As usually defined, the AC50 is the midpoint of the concentration-response curve, whichever way the signal moves.

Calls of active or inactive are those of the source. The calls were made as follows: active = hit-call score of the fitted dose curve at least 0.9, where 1 is the maximum; inactive = score below 0.9.

What all share (settings): mRNA level, 48 h; actives raise or lower the signal
Read-out in experiment [1]: CFLAR gene, CFLAR (gene 8837)
Description: LTEA_HepaRG_CFLAR: Life Technologies and Expression Analysis (LTEA) Assay for CFLAR gene using HepaRG (AID 2283455). The essentials:
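HepaRG cells were plated for 48 h, switched to serum-free induction medium, then exposed in duplicate for 48 h to 8 concentrations (top 100 uM, half-log steps, 0.5% DMSO). CFLAR mRNA was measured by qRT-PCR, normalized to ACTB, GAPDH and POLR2A.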

Read-out in experiment [2]: Forkhead box O1 (FOXO1), FOXO1 (gene 2308)
The experiment in a line: LTEA_HepaRG_FOXO1: Life Technologies and Expression Analysis (LTEA) Assay for Forkhead box O1 (FOXO1) using HepaRG (AID 2283456). A digest of the protocol: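 Differentiated human HepaRG cells in serum-free induction medium were exposed in duplicate for 48 h to eight half-log concentrations (top 100 uM, 0.5% DMSO). FOXO1 mRNA was measured by TaqMan qRT-PCR, normalised to ACTB, GAPDH and POLR2A, and fitted bidirectionally against DMSO.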

Read-out in experiment [3]: growth arrest and DNA damage 45 (GADD45A), GADD45A (gene 1647)
The experiment in a line: LTEA_HepaRG_GADD45A: Life Technologies and Expression Analysis (LTEA) Assay for growth arrest and DNA damage 45 (GADD45A) using HepaRG (AID 2283458). The essentials:
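Differentiated HepaRG cells exposed 48 h in serum-free induction medium to 8 concentrations, top 100 uM in half-log steps, 0.5% DMSO. GADD45A mRNA quantified by qRT-PCR, normalized to ACTB, GAPDH and POLR2A; bidirectional fit versus DMSO.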

Read-out in experiment [4]: Forkhead box O3 (FOXO3), FOXO3 (gene 2309)
The experiment in a line: LTEA_HepaRG_FOXO3: Life Technologies and Expression Analysis (LTEA) Assay for Forkhead box O3 (FOXO3) using HepaRG (AID 2283459). The essentials: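 Differentiated human HepaRG cells in serum-free induction medium were exposed in duplicate for 48 h to eight half-log concentrations up to 100 uM in 0.5% DMSO. FOXO3 mRNA was quantified by qRT-PCR, normalized to ACTB, GAPDH and POLR2A, with bidirectional fitting versus DMSO.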

Read-out in experiment [5]: ABC Transporter (ABCB1), ABCB1 (gene 5243)
Description: LTEA_HepaRG_ABCB1: Life Technologies and Expression Analysis (LTEA) Assay for ABC Transporter (ABCB1) using HepaRG (AID 2283460). A digest of the protocol:
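Differentiated human HepaRG cells, plated 48 h then switched to serum-free induction medium, were exposed in duplicate to eight half-log concentrations up to 100 uM in 0.5% DMSO for 48 h. ABCB1 mRNA was measured by TaqMan qRT-PCR, normalized to ACTB/GAPDH/POLR2A.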

Read-out in experiment [6]: growth arrest and DNA damage 45 (GADD45B), GADD45B (gene 4616)
Description: LTEA_HepaRG_GADD45B: Life Technologies and Expression Analysis (LTEA) Assay for growth arrest and DNA damage 45 (GADD45B) using HepaRG (AID 2283461). The essentials:
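Human HepaRG monolayers receive chemicals for 48 h at eight half-log concentrations, highest 100 uM, in 0.5% DMSO. Expression is measured by TaqMan qRT-PCR and normalized to ACTB, GAPDH and POLR2A.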

Read-out in experiment [7]: ABC Transporter (ABCC3), ABCC3 (gene 8714)
Description: LTEA_HepaRG_ABCC3: Life Technologies and Expression Analysis (LTEA) Assay for ABC Transporter (ABCC3) using HepaRG (AID 2283462). The essentials:
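Transcriptional change of ABCC3 in HepaRG after 48 h treatment, determined by qRT-PCR normalized to endogenous controls. Concentrations spanned eight half-log steps to 100 uM in 0.5% DMSO.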

Read-out in experiment [8]: ABC Transporter (ABCB11), ABCB11 (gene 8647)
Description: LTEA_HepaRG_ABCB11: Life Technologies and Expression Analysis (LTEA) Assay for ABC Transporter (ABCB11) using HepaRG (AID 2283463). The essentials: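 Differentiated human HepaRG cells were exposed for 48 h in serum-free induction medium to eight half-log concentrations up to 100 uM in 0.5% DMSO. ABCB11 mRNA was quantified by qRT-PCR, normalized to ACTB, GAPDH and POLR2A, and fitted bidirectionally versus DMSO.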

Read-out in experiment [9]: ABC Transporter (ABCC2), ABCC2 (gene 1244)
The experiment in a line: LTEA_HepaRG_ABCC2: Life Technologies and Expression Analysis (LTEA) Assay for ABC Transporter (ABCC2) using HepaRG (AID 2283464). The essentials:
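After plating and 48 h culture, HepaRG medium is replaced with serum-free induction medium and chemicals are added (8 concentrations, max 100 uM, 0.5% DMSO) for 48 h. Total RNA then undergoes qRT-PCR for ABCC2 with housekeeping normalization.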

Read-out in experiment [10]: Broad substrate specificity ATP-binding cassette transporter ABCG2 (Homo sapiens) (UniProt Q9UNQ0)
The experiment in a line: LTEA_HepaRG_ABCG2: Life Technologies and Expression Analysis (LTEA) Assay for ABC Transporter (ABCG2) using HepaRG (AID 2283465). A digest of the protocol:
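Differentiated HepaRG cells in serum-free induction medium were exposed for 48 h, in duplicate, to eight half-log concentrations up to 100 uM in 0.5% DMSO. ABCG2 mRNA was measured by TaqMan qRT-PCR, normalized to ACTB, GAPDH and POLR2A, and fitted bidirectionally versus DMSO.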

Read-out in experiment [11]: ATP-citrate lyase (ACLY), ACLY (gene 47)
Description: LTEA_HepaRG_ACLY: Life Technologies and Expression Analysis (LTEA) Assay for ATP-citrate lyase (ACLY) using HepaRG (AID 2283466). A digest of the protocol:
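Differentiated human HepaRG cells in serum-free induction medium exposed 48 h, in duplicate, to eight half-log concentrations from 100 uM top in 0.5% DMSO; ACLY mRNA measured by qRT-PCR, normalized to ACTB, GAPDH, POLR2A, fitted bidirectionally versus DMSO.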

Read-out in experiment [12]: Peroxisomal acyl-coenzyme A oxidase 1 (ACOX1) gene, ACOX1 (gene 51)
Description: LTEA_HepaRG_ACOX1: Life Technologies and Expression Analysis (LTEA) Assay for Peroxisomal acyl-coenzyme A oxidase 1 (ACOX1) gene using HepaRG (AID 2283467). The essentials:
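Differentiated human HepaRG cells were exposed in duplicate for 48 h in serum-free induction medium to eight half-log concentrations up to 100 uM in 0.5% DMSO. ACOX1 mRNA was then quantified by TaqMan qRT-PCR, normalized to ACTB, GAPDH and POLR2A.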

Read-out in experiment [13]: Alkaline Phosphatase, Placental (ALPP) gene, ALPP (gene 250)
The experiment in a line: LTEA_HepaRG_ALPP: Life Technologies and Expression Analysis (LTEA) Assay for Alkaline Phosphatase, Placental (ALPP) gene using HepaRG (AID 2283468). A digest of the protocol: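 Using human liver HepaRG cells, chemicals are tested in duplicate over 48 h at half-log concentrations topping at 100 uM; phenobarbital 1 mM serves as induction control. ALPP mRNA change by qRT-PCR, bidirectional fit against vehicle.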

Read-out in experiment [14]: Bcl-2 (BAD) gene, BAD (gene 572)
The experiment in a line: LTEA_HepaRG_BAD: Life Technologies and Expression Analysis (LTEA) Assay for Bcl-2 (BAD) gene using HepaRG (AID 2283469). A digest of the protocol:
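Differentiated human HepaRG cells in serum-free induction medium were exposed in duplicate for 48 h to eight concentrations (top 100 uM, half-log steps, 0.5% DMSO). BAD mRNA was quantified by qRT-PCR normalised to ACTB, GAPDH and POLR2A, with bidirectional fitting versus DMSO.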

Read-out in experiment [15]: Bcl-2 (BAX) gene, BAX (gene 581)
The experiment in a line: LTEA_HepaRG_BAX: Life Technologies and Expression Analysis (LTEA) Assay for Bcl-2 (BAX) gene using HepaRG (AID 2283470). The essentials: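 Differentiated HepaRG cells exposed 48 h in serum-free induction medium, eight half-log concentrations from 100 uM, in duplicate, 0.5% DMSO vehicle. BAX mRNA by TaqMan qRT-PCR, normalised to ACTB, GAPDH and POLR2A.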

Read-out in experiment [16]: adenosine kinase (ADK) gene, ADK (gene 132)
The experiment in a line: LTEA_HepaRG_ADK: Life Technologies and Expression Analysis (LTEA) Assay for adenosine kinase (ADK) gene using HepaRG (AID 2283471). A digest of the protocol: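 Following 48 h exposure of HepaRG cells in 0.5% DMSO (top concentration 100 uM, duplicate wells), ADK mRNA induction or suppression was measured by qRT-PCR, normalised to ACTB/GAPDH/POLR2A, and fitted bidirectionally relative to vehicle.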

Read-out in another experiment: BCL2L11 (gene 10018)
The experiment in a line: LTEA_HepaRG_BCL2L11: Life Technologies and Expression Analysis (LTEA) Assay for Bcl-2 (BCL2L11) gene using HepaRG (AID 2283473). The essentials: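 Human hepatic HepaRG cultures are treated 48 h with test chemicals (maximum 100 uM, 0.5% DMSO vehicle). Expression of BCL2L11 is measured by qRT-PCR against ACTB, GAPDH and POLR2A, with activity in either direction scored relative to vehicle.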

Read-out in experiment [17]: Apolipoprotein A-V (APOA5) gene, APOA5 (gene 116519)
The experiment in a line: LTEA_HepaRG_APOA5: Life Technologies and Expression Analysis (LTEA) Assay for Apolipoprotein A-V (APOA5) gene using HepaRG (AID 2283474). A digest of the protocol:
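Concentration-response of APOA5 expression in HepaRG: eight half-log doses to 100 uM, 48 h, qRT-PCR normalized to ACTB/GAPDH/POLR2A, bidirectional fitting with 0.5% DMSO as baseline.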

Read-out in experiment [18]: Alpha-fetoprotein (AFP) gene, AFP (gene 174)
The experiment in a line: LTEA_HepaRG_AFP: Life Technologies and Expression Analysis (LTEA) Assay for Alpha-fetoprotein (AFP) gene using HepaRG (AID 2283472). A digest of the protocol:
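Differentiated human HepaRG cells exposed 48 h in serum-free induction medium, 8-point half-log series from 100 uM in 0.5% DMSO, duplicate. AFP mRNA by qRT-PCR, normalized to ACTB, GAPDH, POLR2A; bidirectional fit vs DMSO.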

Sequence of Broad substrate specificity ATP-binding cassette transporter ABCG2 (Homo sapiens) (Q9UNQ0 whole entry, looked up): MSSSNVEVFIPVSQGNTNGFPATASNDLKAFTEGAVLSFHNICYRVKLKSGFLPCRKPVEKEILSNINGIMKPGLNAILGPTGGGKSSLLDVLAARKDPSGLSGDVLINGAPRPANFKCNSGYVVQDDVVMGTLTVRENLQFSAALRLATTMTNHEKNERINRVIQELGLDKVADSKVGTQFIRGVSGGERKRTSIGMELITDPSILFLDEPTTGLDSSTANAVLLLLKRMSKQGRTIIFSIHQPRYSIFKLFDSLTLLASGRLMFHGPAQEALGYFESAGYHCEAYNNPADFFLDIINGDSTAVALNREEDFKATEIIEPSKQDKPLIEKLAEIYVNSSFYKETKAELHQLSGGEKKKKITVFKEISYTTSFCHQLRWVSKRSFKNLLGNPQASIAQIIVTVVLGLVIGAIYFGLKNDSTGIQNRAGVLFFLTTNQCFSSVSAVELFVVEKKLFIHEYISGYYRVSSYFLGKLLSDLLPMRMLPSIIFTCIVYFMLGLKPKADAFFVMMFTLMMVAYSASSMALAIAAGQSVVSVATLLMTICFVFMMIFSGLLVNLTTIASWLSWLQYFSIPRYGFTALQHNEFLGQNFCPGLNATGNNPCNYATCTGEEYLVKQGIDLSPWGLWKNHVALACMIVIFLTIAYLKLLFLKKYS

As to `Cc1cc(-c2ccc(N)c(C)c2)ccc1N`, the result in experiment [1], in [2], in [3], in [5], in experiment [7] and in experiment [9] was inactive. Further, the call in experiment [10], in experiment [11], in experiment [12], in experiment [13], in experiment [14] and in experiment [15] was inactive. Further, the compound was classed as inactive (in [16]; in the experiment with BCL2L11 (gene 10018); in experiment [17]). The half-maximal activity concentration (AC50) is 18 µM (active) in experiment [4], 50 µM (active) in [6] and 22.4 µM (active) in experiment [8].

Consider `CCC(C)(c1ccc(O)cc1)c1ccc(O)cc1`, for which the figures for the AC50 in experiment [1] and in experiment [8] were 71.4 µM (active) and 88.1 µM (active), respectively. In addition, the call in experiment [2], in experiment [3], in experiment [4], in [5], in experiment [6] and in [7] was inactive. For the same compound, the outcome in experiment [9], in experiment [10], in experiment [11], in [12], in experiment [13] and in [14] was inactive. Moreover, the compound was classed as inactive (in experiment [15]; with BCL2L11 (gene 10018); in [17]).

In the case of `Cc1cc(O)ccc1Cl`, the call in experiment [1], in [2], in [3], in [4], in experiment [5] and in [6] was inactive. In addition, the compound was classed as inactive in [7], in [8], in experiment [10], in [11], in [12] and in experiment [13]. Besides, the compound was classed as inactive (in [14]; in experiment [15]; in experiment [16]; with BCL2L11 (gene 10018); in experiment [17]).

As for `CC(c1ccc(O)cc1)(c1ccc(O)cc1)c1ccc(O)cc1`, the AC50 in experiment [1] is 64.5 µM (active); in experiment [2], 73.5 µM (active); in experiment [4] it was 70.9 µM (active); in experiment [5], 72.9 µM (active); in [6], 35.9 µM (active); in experiment [8] it was 20.8 µM (active). The half-maximal activity concentration (AC50) in experiment [9] is 81 µM (active); in experiment [10], 33.8 µM (active); in experiment [11], 61.6 µM (active); in [12], 70.5 µM (active); in [13], 0.895 µM (active); with BCL2L11 (gene 10018), 82.2 µM (active). Also, the outcome in experiment [3], in [7], in [14], in experiment [15], in [18] and in [17] was inactive.

For the origin of these results see PubChem BioAssay (EPA / NIEHS).
